Measurements from PubChem BioAssay AID1117319 (Southern Research Institute, 2015).
Where “and” joins values, the source holds several entries; their conditions need not be identical. Equal entries are not always repeated. Out of some 260,000 compounds screened, about 1,500 (0.58%) were called active. Inconclusive results (about 5%) are left out.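 Rule for the calls: active = inhibition above a set limit at one or more doses, reproduced on every date tested; inconclusive = results disagree between test dates, or hit never tested in dose response; inactive = the rest.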 The list is a sample of the results. Potency and affinity values are given separately.

Each molecule was assayed against Virion infectivity factor (Human immunodeficiency virus type 1 group M subtype B (isolate BH10)) + Virion infectivity factor (Human immunodeficiency virus type 1 group M subtype B (isolate BRU/LAI)) + Virion infectivity factor (Human immunodeficiency virus type 1 group M subtype B (isolate PCV12)) + Virion infectivity factor (Human immunodeficiency virus type 1 group M subtype B (isolate HXB2)) + DNA dC->dU-editing enzyme APOBEC-3G (Homo sapiens) (UniProt P69720+P69721+P69722+P69723+Q9HC16) (assay: inhibitors of Vif binding to APOBEC3G peptide, primary screen, biochemical, TR-FRET, GST-Vif 1-94, biotin-A3G peptide, dose response retest (AID 1117319;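 note: Vif residues 1-94 fused to GST binding biotinylated APOBEC3G peptide 110-148; 0% = full assay without inhibitor and 100% = GST in place of GST-Vif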)). Conditions: hits give high values.

inhibition, inactive:
CCc1ccc2nc3c(c(C(=O)O)c2c1)CCC3 23.1%
Cc1ccc2nc3c(c(C(=O)O)c2c1)CCC3 32.8%
Cc1c(C(=O)O)sc(=S)n1CCOc1ccccc1 5.91%
O=C(CCN1CCN(S(=O)(=O)c2ccc(Cl)cc2)CC1)Nc1ccc(F)cc1 1.22%
Cc1cc(O)c(C(C)C)cc1N=Cc1ccccc1[N+](=O)[O-] -2.95%
Cc1cc(O)c(C(C)C)cc1N=Cc1ccc(N(C)C)cc1 12.6%
COc1cccc(C=Nc2ccccc2C#N)c1O 14.7%
Cc1cc(O)c(C(C)C)cc1N=Cc1ccccc1O -2.17%
O=C(CC(O)(c1ccccc1)c1ccccc1)Nc1ccccn1 -5.64%
O=C1Nc2ccccc2C(=O)C1(Cl)Cc1ccccc1 (stereo not drawn) 2.05%
Cc1ccc(OCC(=O)OCc2nc3scc(-c4ccccc4)c3c(=O)[nH]2)cc1C -11.5%
Cn1c(=O)c2c(nc(SCCCC#N)n2Cc2ccccc2F)n(C)c1=O 5.84%
Cn1c(=O)c2c(nc(SCc3nn[nH]n3)n2Cc2ccccc2F)n(C)c1=O 26.4%
Cc1ccccc1-n1cnc2cc(NCc3cccs3)ccc21 4.79%
COc1ccccc1-n1cnc2cc(NCc3ccccc3O)ccc21 5.69%
COc1ccc(CC(=O)Nc2ccc(S(=O)(=O)Nc3cc(C)nc(C)n3)cc2)cc1OC -3.26%
CC(C)c1ccc(CCNC(=O)CCNC(=O)c2ccc(Br)cc2)cc1 -4.69%
Oc1c(Br)cc(Br)cc1C=NCc1ccccc1 -9.44%
Oc1ccccc1C=NCC(O)c1ccccc1 (stereo not drawn) 22%
Oc1cccc(C=NCc2ccccc2)c1 -4.5%
COc1cccc(C=NCC(C)N=Cc2cccc(OC)c2O)c1O (stereo not drawn) 1.39%
COC(=O)c1ccc(C2C(Oc3ccccc3)C(=O)N2CCc2ccc(F)cc2)cc1 (stereo not drawn) -5.73%
C=CCN(C(=O)CCS(=O)(=O)c1cccc2nsnc12)c1ccccc1 -10%
Cc1ccc(NC(=O)CN2C(=O)NC(C)(c3ccc(Cl)cc3)C2=O)cc1S(=O)(=O)N1CCOCC1 (stereo not drawn) 19.2%
CC(=O)c1ccc(S(=O)(=O)Nc2ccc(C(=O)NCC(c3cccs3)N3CCOCC3)cc2)cc1 (stereo not drawn) 3.75%
CC1(C)Cc2cccc(OCC(=O)N3CCN(c4ccccc4F)CC3)c2O1 -1.24%
CN(c1ccccc1)c1nc(-n2ccnc2)nc(-n2ccnc2)n1 -3.98%
c1ccc(N(c2ccccc2)c2nc(-n3ccnc3)nc(-n3ccnc3)n2)cc1 -4.38% and -2.66%
